Screening data: PubChem BioAssay, The Scripps Research Institute Molecular Screening Center
ASK1 primary: ASK1 kinase inhibitors, primary screen, biochemical, AlphaScreen | AlphaScreen MKK6 phosphorylation by ASK1, luminescence | hit rate 0.99% among 22,000 | Mitogen-activated protein kinase kinase kinase 5 (Homo sapiens), Q99683 | inhibition, % at 7.44 µM; in the data active = inhibition above about 35%;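 also: 0% = median of compound wells and 100% = no enzyme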
ULK1 primary: ULK1 kinase inhibitors, primary screen, biochemical, AlphaScreen; AlphaScreen Atg13 phosphorylation by ULK1, luminescence; inhibition, % at 5.96 µM; hit rate 1.9% among 30,000; Serine/threonine-protein kinase ULK1 (Homo sapiens), O75385; in the data active = inhibition above about 43%;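 also: 0% = median of compound wells and 100% = no enzyme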
Starred values were filed as active, the others as inactive; / = no result given. Sampled rows, rich in hits. Any-hit rate of the full collection: about 2.4%.

SMILES | ASK1 primary | ULK1 primary
COc1cc(Nc2ccnc(-c3ccc(C(=O)NC4CC4)cc3)n2)cc(OC)c1OC | -0.3 | 45.2*
Cc1ncn(-c2ccc(Nc3ncc4cccc(-c5cncnc5)c4n3)cc2)n1 | 9.6 | 13.7
COc1cc2nc(Nc3ccccc3)nc(NCCOc3ccccc3)c2cc1OC | -6.1 | -17.6
Cc1cc(Nc2ccc(N3CCOCC3)cc2)nc(Nc2ccccc2)n1 | 42.0* | 6.6
CN1CCN(C(=O)c2ccc(-c3nc(Nc4ccc(N5CCOCC5)cc4)c4ncn(C5CCCCC5)c4n3)cc2)CC1 | 13.0 | 0.7
Cc1nc2ncccc2c(=O)n1-c1ccc(F)c(NC(=O)c2cccc(Cl)c2)c1 | / | 3.6
c1ccc2nc(Nc3ccc(-n4cnc(N5CCOCC5)n4)cc3)ncc2c1 | -6.7 | 46.2*
CS(=O)(=O)Nc1ccc(-c2ccnc(Nc3cccc(S(N)(=O)=O)c3)n2)cc1 | -19.9 | 57.8*
CC(=O)N1CCC(Nc2ncc3cccc(-c4ccc(C)nc4)c3n2)CC1 | -5.3 | 11.2
c1cn(-c2ccc(Nc3nc(Nc4ccc(N5CCOCC5)cc4)c4ncn(-c5ccsc5)c4n3)cc2)cn1 | 20.6 | 46.1*
c1cn(-c2ccc(Nc3cc(Nc4ccc(N5CCOCC5)cc4)ncn3)cc2)cn1 | 2.7 | -7.3
Fc1ccc(-c2cnc(NCc3ccccc3)nc2)cc1 | / | 5.9
CCCNC(=O)c1ccnc(Cl)c1 | 1.5 | 3.1
OCCNc1nc(N2CCN(Cc3ccc4c(c3)OCO4)CC2)nc2c1ncn2C1CCCCC1 | 11.8 | -9.8
CC(=O)Nc1ccc(Nc2nc(Nc3cccc(N(C)C)c3)nc3c2ncn3Cc2ccc(C(F)(F)F)cc2)cc1 | -10.7 | 36.7
Cc1ccc(S(=O)(=O)/N=C2/C(Cl)=C(Cl)C(=O)c3ccccc32)cc1 | / | -2.4
Cc1cccc(-c2cc(NCC3CCCO3)ncn2)c1 (stereo unspecified) | -3.8 | -5.1
O=C(NC1CC1)c1ccc2cncc(-c3ccsc3)c2n1 | / | 35.9
Cc1ncn(-c2ccc(Nc3ncc4cccc(-c5ccccn5)c4n3)cc2)n1 | -30.5 | 53.3*
CN(C)c1cccc(Nc2nccc(NCCc3ccc(O)cc3)n2)c1 | 26.9 | -9.1
COc1ccc(-c2ccc(/C=N/NC(N)=S)o2)cc1 | / | 11.6
COc1cc2nc(Nc3ncccn3)nc(Nc3ccc(N4CCOCC4)cc3)c2cc1OC | -0.7 | -7.3
CC(=O)Nc1ccc(Nc2nc(-c3ccc(N4CCOCC4)nc3)nc3c2ncn3C(C)C)cc1 | 10.3 | 43.8*
C=CCNc1cc(-c2ccccc2)nc(-c2ccncc2)n1 | / | -23.7
CCOc1cc(/C=N/N2C(=O)C3C(C2=O)C2C=CC3C23CC3)ccc1O (stereo unspecified) | / | 5.2
SMILES | ASK1 primary | ULK1 primary
O=C(NC1CC1)c1cccc(NS(=O)(=O)c2ccc(-c3ncnc4[nH]ccc34)cc2)c1 | 7.8 | 43.5*
COc1cc(Nc2nc(N3CCc4ccccc4C3)nc3c2ncn3C2CCCCC2)cc(OC)c1OC | 20.8 | -1.4
CC(=O)Nc1ccc2c(c1)C1C=CCC1C(c1ccccc1)N2 (stereo unspecified) | / | 32.8
COc1cc(Nc2nc(-c3ccc(N4CCOCC4)nc3)ncc2C)cc(OC)c1OC | 8.6 | 88.7*
COc1cccc(CN2CCC(C(=O)NCCCN3CCOCC3)CC2)c1O | / | 3.1
Cn1cc(-c2ccc3cnc(Nc4ccc(-n5ccnc5)cc4)nc3c2)cn1 | -4.3 | 88.3*
c1cc(-c2cn[nH]c2)cc(Nc2ccc(N3CCOCC3)cc2)n1 | -2.0 | 27.4
O=C(NCCN1CCOCC1)c1ccc2nc(-c3ccc(N4CCOCC4)nc3)sc2c1 | -14.1 | -4.1
Cc1ncn(-c2ccc(Nc3ncc4cccc(-c5cncc6ccccc56)c4n3)cc2)n1 | -0.6 | -3.4
NC(=O)c1cccc(N2CCC(N3CCOCC3)CC2)n1 | 0.2 | -5.0
c1ccc(OCCNc2nc(Nc3ncccn3)nc3nc[nH]c23)cc1 | 9.3 | 4.9
Cc1ccc(-c2cccc3cnc(NC4CCN(C(=O)N5CCCC5)C4)nc23)cn1 (stereo unspecified) | 12.9 | 25.7
O=C(NCc1ccccc1)c1ccc2cncc(-c3ccccc3)c2n1 | / | 73.6*
Nn1cnnc1N/N=C/c1ccc(-c2cccc([N+](=O)[O-])c2)o1 | / | 45.1*
FC(F)(F)c1cccc(CNc2ccnc(Nc3ccccc3)n2)c1 | -1.0 | -19.7
c1cc(Nc2nccc(Nc3ccc(N4CCOCC4)cc3)n2)ccn1 | 9.9 | 27.9
O=C1Cc2cc(Nc3ccnc(Nc4ccc(N5CCOCC5)cc4)c3)ccc2N1 | 17.9 | 19.4
Oc1cccc2[nH]ccc12 | / | 19.7
OCCNc1nc(NCc2cccnc2)nc2c1ncn2-c1ccccc1 | -15.3 | -9.4
CN1CCN(C(=O)c2ccc(-c3cccc(C(=O)NCc4ccccc4)n3)cc2)CC1 | 14.5 | 70.2*
CC(C)N(CCNc1nc(-c2ccc(N3CCOCC3)nc2)nc2c1ncn2CCN1CCCC1=O)C(C)C | -0.8 | 2.4
Cc1nc(C)n(-c2ccc(Nc3nccc(-c4cc(F)cc(-c5cnoc5)c4)n3)cc2)n1 | 33.9 | 45.1*
COc1cc(Nc2cc(Nc3cnccn3)nc(N)n2)cc(OC)c1OC | 3.6 | 3.5
O=C(c1cccnc1Oc1ccccc1)N1CCC(c2nc(-c3ccncc3)no2)C1 (stereo unspecified) | -11.2 | 0.7
Cc1ncn(-c2ccc(Nc3ncc4cccc(-c5nccs5)c4n3)cc2)n1 | 11.5 | 50.2*
SMILES | ASK1 primary | ULK1 primary
CS(=O)(=O)Cc1ccc(-c2ccnc(Nc3ccc(S(N)(=O)=O)cc3)n2)cc1 | -13.7 | 49.9*
CCN(CC)c1nc(NCc2cccnc2)nc(Nc2nc3ccccc3n2C)n1 | -12.2 | -2.0
C[C@H](Cc1ccc(O)c(O)c1)[C@@H](C)Cc1ccc(O)c(O)c1 | / | 77.7*
CCCNc1nc(-c2ccc(N3CCN(C)CC3)cc2)ncc1C | 3.2 | 1.5
O=C(Cc1cn(-c2ccc(Nc3ccc4ncccc4c3)nn2)c2ccccc12)Nc1ccc(N2CCOCC2)cc1 | 24.1 | 17.8
COc1cc(Nc2cc(Nc3cccc(N(C)C)c3)ncn2)cc(OC)c1OC | 22.2 | 10.9
CC(C)n1c(N2CCC(N3CCOCC3)CC2)nc2c(NCCN3CCOCC3)ncnc21 | -3.5 | 6.3
Cc1cc(-c2cccc3cnc(Nc4ccc(-n5cnc(C)n5)cc4)nc23)ccn1 | 2.9 | -14.1
O=Cc1ccc(C(=O)OCCO)cc1 | / | -13.9
COc1cc(Nc2ncnc3nc(-c4ccc(C(N)=O)cc4)[nH]c23)cc(OC)c1OC | 25.2 | 5.6
Cc1ccc(-c2cccc3cnc(Nc4cccc(C(=O)N5CCN(C)CC5)c4)nc23)cn1 | 9.1 | 61.6*
c1ccc(Nc2cccc(-c3ccnc(Nc4cccc(-c5ncn[nH]5)c4)n3)c2)cc1 | 13.4 | -47.9
Cc1cc(O)c(C(c2ccccc2)N2CCCCC2)c(=O)n1Cc1cccnc1 (stereo unspecified) | / | 8.9
COc1ccc(-c2ncc(C)c(Nc3ccc(N4CCOCC4)cc3)n2)cn1 | -0.4 | 2.1
c1cc(-n2cnc(N3CCOCC3)n2)ccc1Nc1ncc2ccc(-c3cn[nH]c3)cc2n1 | 6.9 | 74.5*
CN1CCN(C(=O)c2ccc(-c3cccc(C(=O)NCc4cccnc4)n3)cc2)CC1 | 6.0 | 9.3
CCCCC(C(=O)O)C(C)CC(=O)Nc1ccccc1Cl (stereo unspecified) | / | 3.5
CNC(=O)c1ccccc1Nc1cc(Nc2ccc3[nH]nc(C4=CCNCC4)c3c2)ncc1C(F)(F)F | -8.5 | -19.6
